In assay [1] the target is Voltage-gated inwardly rectifying potassium channel KCNH2 (Homo sapiens) (UniProt Q12809). Nature of the assay: qHTS Assay for Small Molecule Inhibitors of the Human hERG Channel Activity (AID 588834).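 Note: top concentration of the series differs between compounds; % is set by controls: 0 for no effect and ±100 for the full control effect; lower thallium flux fluorescence means stronger hERG block; nearly all actives have a fitted effect of over 50% in size.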 In short, it runs like this: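 Blockade is seen as reduced FluxOR thallium-flux fluorescence in U2OS cells expressing hERG from a BacMam construct, in Opti-MEM with 2% FCS. Concentration-response data fitted to the Hill equation for AC50.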
Sequence of Voltage-gated inwardly rectifying potassium channel KCNH2 (Homo sapiens) (Q12809 whole entry, looked up): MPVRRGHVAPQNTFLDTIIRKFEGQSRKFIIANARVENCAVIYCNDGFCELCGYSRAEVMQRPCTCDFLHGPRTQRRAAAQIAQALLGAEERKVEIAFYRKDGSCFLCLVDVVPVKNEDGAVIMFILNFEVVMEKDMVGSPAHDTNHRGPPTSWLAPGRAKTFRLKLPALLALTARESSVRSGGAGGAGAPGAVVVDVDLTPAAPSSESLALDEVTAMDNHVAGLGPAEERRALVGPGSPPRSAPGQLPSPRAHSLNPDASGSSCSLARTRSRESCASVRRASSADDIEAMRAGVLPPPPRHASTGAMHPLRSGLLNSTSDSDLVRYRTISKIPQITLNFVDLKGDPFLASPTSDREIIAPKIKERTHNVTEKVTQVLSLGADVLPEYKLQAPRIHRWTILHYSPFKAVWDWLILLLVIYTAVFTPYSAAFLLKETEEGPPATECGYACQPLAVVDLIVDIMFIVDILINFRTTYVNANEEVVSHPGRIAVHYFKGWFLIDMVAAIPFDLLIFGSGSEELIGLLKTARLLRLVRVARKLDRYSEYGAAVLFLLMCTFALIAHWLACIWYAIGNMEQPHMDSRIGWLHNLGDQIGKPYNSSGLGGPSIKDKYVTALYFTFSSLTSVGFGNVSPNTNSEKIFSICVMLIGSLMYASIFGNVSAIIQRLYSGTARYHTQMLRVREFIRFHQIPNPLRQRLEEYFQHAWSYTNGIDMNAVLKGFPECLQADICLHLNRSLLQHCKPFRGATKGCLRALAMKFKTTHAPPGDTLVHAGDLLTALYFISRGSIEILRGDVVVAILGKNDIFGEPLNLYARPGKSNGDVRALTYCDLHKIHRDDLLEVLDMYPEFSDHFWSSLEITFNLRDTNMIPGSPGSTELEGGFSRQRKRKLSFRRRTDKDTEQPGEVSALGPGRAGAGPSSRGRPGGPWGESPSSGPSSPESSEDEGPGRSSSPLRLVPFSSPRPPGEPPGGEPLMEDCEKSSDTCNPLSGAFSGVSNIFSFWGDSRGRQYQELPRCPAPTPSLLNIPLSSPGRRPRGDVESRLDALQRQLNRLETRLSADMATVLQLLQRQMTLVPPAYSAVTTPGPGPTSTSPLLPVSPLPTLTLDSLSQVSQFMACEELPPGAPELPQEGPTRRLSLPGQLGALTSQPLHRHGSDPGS

Assay [2] can be described thus: S16 Schwann cell viability assay (CellTiter-Glo assay) (AID 624031).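 Note: cellular ATP luminescence as a viability measure; plate controls were DMSO-treated cells for no effect and cell-free wells for full effect; nearly all actives have a fitted effect of over 70% in size.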 In short, it runs like this: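 CellTiter-Glo ATP luminescence counter-screen in untransfected S16 rat Schwann cells, 24h compound exposure at 37 degree Celsius after overnight seeding (500-750 cells/well); response scaled between cell-free wells and DMSO (0% activity), curves classed by r2 and magnitude.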

The subject of assay [3] is CP192. Nature of the assay: qHTS profiling for inhibitors of Plasmodium falciparum proliferation (AID 504749). Note: nearly all actives have a fitted effect of over 60% in size. Note: potency is the fitted concentration of half-maximal effect. The conditions noted are these: P. falciparum in erythrocytes, SYBR Green DNA, 72 h; series mostly up to 28.7 µM. Summed up:
(§1)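 Infected RBCs, 0.3% parasitemia/2.5% Hct final; cpd 72 h, 37 C, 5% CO2; lysis buffer with saponin/triton/SYBR Green I, o/n RT dark; FI 485/535; norm. to artemisinin (0.29 uM) and DMSO.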

The test system of assay [4] is CP194. The assay is described as above. The conditions noted are these: P. falciparum in erythrocytes, SYBR Green DNA, 72 h; series mostly up to 28.7 µM. In short, it runs like this: as §1
For assay [5], the system named is CP201. The description is as above. To be noted: P. falciparum in erythrocytes, SYBR Green DNA, 72 h; series mostly up to 28.7 µM. Summed up: as §1
Assay [6] relates to CP266. The assay is described as above. To be noted: P. falciparum in erythrocytes, SYBR Green DNA, 72 h; series mostly up to 28.7 µM. In short, it runs like this:
as §1

The subject of assay [7] is CP269. The assay is described as above. The conditions noted are these: P. falciparum in erythrocytes, SYBR Green DNA, 72 h; series mostly up to 28.7 µM. Summed up:
as §1

The test system of assay [8] is CP286. The assay is described as above. The conditions noted are these: P. falciparum in erythrocytes, SYBR Green DNA, 72 h; series mostly up to 28.7 µM. In short, it runs like this:
as §1

The subject of assay [9] is CP297. The description is as above. To be noted: P. falciparum in erythrocytes, SYBR Green DNA, 72 h; series mostly up to 28.7 µM. Summed up: as §1
Assay [10] relates to CP315. Described as above. The conditions noted are these: P. falciparum in erythrocytes, SYBR Green DNA, 72 h; series mostly up to 28.7 µM. In short, it runs like this: as §1
The test system of assay [11] is CP329. The description is as above. To be noted: P. falciparum in erythrocytes, SYBR Green DNA, 72 h; series mostly up to 28.7 µM. In short, it runs like this:
as §1

For assay [12], the system named is CP335. The description is as above. To be noted: P. falciparum in erythrocytes, SYBR Green DNA, 72 h; series mostly up to 28.7 µM. Summed up: as §1
Assay [13] has as its system DIV17. The assay is described as above. The conditions noted are these: P. falciparum in erythrocytes, SYBR Green DNA, 72 h; series mostly up to 28.7 µM. Summed up:
as §1

Assay [14] concerns DIV30. The assay is described as above. The conditions noted are these: P. falciparum in erythrocytes, SYBR Green DNA, 72 h; series mostly up to 28.7 µM. Summed up:
as §1

Assay [15] relates to ICS. The assay is described as above. The conditions noted are these: P. falciparum in erythrocytes, SYBR Green DNA, 72 h; series mostly up to 28.7 µM. Summed up:
as §1

Assay [16] deals with P94_40. The assay is described as above. To be noted: P. falciparum in erythrocytes, SYBR Green DNA, 72 h; series mostly up to 28.7 µM. Summed up:
as §1

Assay [17] has as its system W2. Described as above. The conditions noted are these: P. falciparum in erythrocytes, SYBR Green DNA, 72 h; series mostly up to 28.7 µM. Summed up: as §1
The target in assay [18] is Glucocorticoid receptor (Homo sapiens) (UniProt P04150). Nature of the assay: qHTS assay for small molecule agonists of glucocorticoid receptor signaling (AID 588532; active = well fitted curve in the direction sought with a large enough effect in the signal ratio, with a control signal flat; the % refers to the signal ratio;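 note: 100% = dexamethasone at 0.1 µM and 0% = DMSO only wells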). To be noted: HeLa MMTV-bla, beta-lactamase ratio, agonist, 18 h; active compounds read high; percent of dexamethasone control, DMSO zero. In short, it runs like this:
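Quantitative HTS using CellSensor MMTV-bla HeLa cells in charcoal/dextran-treated serum; compounds tested up to 92 uM. After 18 h at 37 C, CCF4 dye reported reporter induction.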

The subject of assay [19] is Dd2. Briefly: qHTS profiling for inhibitors of Plasmodium falciparum proliferation (AID 504749). Note: nearly all actives have a fitted effect of over 60% in size. Note: potency is the fitted concentration of half-maximal effect. To be noted: P. falciparum in erythrocytes, SYBR Green DNA, 72 h; series mostly up to 28.7 µM. In short, it runs like this: as §1
Assay [20] in a line: Viability counterscreen for antagonist of constitutive androstane receptor (CAR) against the NCATS DSHEA and TCM libraries (AID 1794837).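 Note: compound exposure lasted 24 h before viability reading; 0% is about no effect.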 In short, it runs like this: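 Counterscreen performed in a 1536-well qHTS format using HepG2-CYP2B6-hCAR cells; samples titrated in the presence of 48 uM CITCO, with viability measured fluorometrically (405/540 nm) after 24 h.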

“And” between values parts separate entries of the source, which are not always exact repeats. Equal values may be shown once. Results filed as inconclusive are left out. A number with no mark means an inactive call. The source made the active and inactive calls. Unless noted, calls come from the whole dose curve; as a rule, active = well fitted curve in the direction sought with a large enough effect; inconclusive = small, poorly fitted or top-dose-only effect, or another doubt; inactive = no such curve, though single readings can be large; an effect the other way counts as inactive or inconclusive.

Sequence of Glucocorticoid receptor (Homo sapiens) (P04150 whole entry, looked up): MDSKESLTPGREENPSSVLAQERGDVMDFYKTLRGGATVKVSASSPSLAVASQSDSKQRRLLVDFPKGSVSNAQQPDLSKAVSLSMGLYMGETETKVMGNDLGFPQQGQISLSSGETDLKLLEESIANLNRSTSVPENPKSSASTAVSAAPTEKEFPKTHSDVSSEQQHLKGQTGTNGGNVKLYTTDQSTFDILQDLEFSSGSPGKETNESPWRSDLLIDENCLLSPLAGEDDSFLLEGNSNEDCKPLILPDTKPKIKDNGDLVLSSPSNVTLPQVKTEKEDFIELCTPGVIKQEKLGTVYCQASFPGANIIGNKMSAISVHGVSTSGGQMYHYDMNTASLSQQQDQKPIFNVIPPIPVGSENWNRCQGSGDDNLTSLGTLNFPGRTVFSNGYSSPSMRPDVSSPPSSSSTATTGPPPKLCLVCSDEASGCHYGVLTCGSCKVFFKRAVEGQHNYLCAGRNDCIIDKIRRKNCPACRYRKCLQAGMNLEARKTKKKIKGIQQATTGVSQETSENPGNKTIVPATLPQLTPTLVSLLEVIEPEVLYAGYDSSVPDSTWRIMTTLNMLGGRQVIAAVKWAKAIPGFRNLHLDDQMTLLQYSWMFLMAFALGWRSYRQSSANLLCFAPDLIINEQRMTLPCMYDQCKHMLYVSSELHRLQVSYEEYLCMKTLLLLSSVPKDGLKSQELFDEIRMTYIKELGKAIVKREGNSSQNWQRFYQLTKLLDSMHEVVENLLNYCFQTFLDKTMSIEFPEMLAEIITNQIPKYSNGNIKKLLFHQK

Take `CCC(C)n1ncn(-c2ccc(N3CCN(c4ccc(OCC5COC(Cn6cncn6)(c6ccc(Cl)cc6Cl)O5)cc4)CC3)cc2)c1=O` (stereo not given): the Potency entry in assay [1], in [2], in assay [3], in [4], in [5] and in assay [6] was “inactive” throughout. Also, the Potency result in assay [7], in [9], in [10], in assay [11], in [13] and in assay [14] was “inactive” in each case. For the same compound, the Potency result in [16] was “inactive”. In addition, the Potency in [8] was 4.47 µM (active); in [12], 4.26 µM (active); in [15], 2.51 µM (active); in [17], 2.13 µM (active).
For the compound `O=C(Nc1ccccc1)c1ccccc1O`, in assay [18], the activation is 2.18%.
As to `CC12CCC(CC1=O)C2(C)C` (stereo not given), in assay [18], the activation was -1.08% and -9.03%. In addition, the Potency result in [1] was “inactive”.
Consider `CC(C)CN(C[C@@H](O)[C@H](Cc1ccccc1)NC(=O)O[C@H]1CCOC1)S(=O)(=O)c1ccc(N)cc1`, for which the Potency entry in assay [3], in assay [4], in assay [5], in assay [6], in assay [7] and in assay [9] was “inactive” throughout. In addition, the Potency entry in [10], in assay [11], in assay [13] and in assay [19] was “inactive” each time.
As to `O=c1c(O[C@@H]2O[C@H](CO)[C@H](O)[C@H](O)[C@H]2O)c(-c2ccc(O)c(O)c2)oc2cc(O)cc(O)c12`, the compound was classed as inactive in assay [20].
As to `CC(C)CN(C[C@@H](OP(=O)(O)O)[C@H](Cc1ccccc1)NC(=O)O[C@@H]1CCOC1)S(=O)(=O)c1ccc(N)cc1`, the Potency result in assay [2], in assay [3], in assay [4], in [5], in assay [6] and in assay [7] was “inactive” in each case. The Potency result in [8], in [9], in assay [10], in assay [11], in [12] and in assay [13] was “inactive” throughout. In addition, the Potency entry in [14], in assay [19], in assay [15], in [16] and in assay [17] was “inactive” each time.
As for `CC(C)=CCC[C@](C)(OC1OC(COC2OCC(O)C(O)C2O)C(O)C(O)C1O)[C@H]1CC[C@]2(C)[C@@H]1[C@H](O)C[C@@H]1[C@@]3(C)CC[C@H](OC4OC(CO)C(O)C(O)C4OC4OC(CO)C(O)C(O)C4O)C(C)(C)[C@@H]3CC[C@]12C` (stereo not given in full), in assay [20], the outcome was inactive.
As for `O=C(/C=C/c1ccc(O)c(O)c1)O[C@@H](C(=O)O)[C@@H](OC(=O)/C=C/c1ccc(O)c(O)c1)C(=O)O`, the activation in assay [18] is 1.43%. For the same compound, the Potency entry in assay [1] is “inactive”.
Consider `O=C(/C=C/c1ccc(O)c(O)c1)O[C@H]1[C@H](O)C[C@](O)(C(=O)O)C[C@H]1OC(=O)/C=C/c1ccc(O)c(O)c1`, for which the result in assay [20] was inactive.
For `O=C(O)c1cc(O)c2c(c1)[C@H]([C@H]1c3cc(C(=O)O)cc(O)c3C(=O)c3c(O[C@@H]4OC(CO)C(O)C(O)C4O)cccc31)c1cccc(O[C@@H]3OC(CO)C(O)C(O)C3O)c1C2=O` (stereo not given in full), the Potency result in assay [2], in assay [8], in assay [12], in assay [19], in [15] and in [16] was “inactive” throughout. The Potency entry in [17] is “inactive”. In assay [14], the Potency was 15.1 µM (active).

The record behind these values is PubChem BioAssay (NCATS).
